Laboratory results: the antibiotic and cytotoxicity screens of Wong et al. (2023)
In all, about 39,000 compounds went through this assay and about 3,300 (8.5%) were called active. This is one part of a sample in which actives are shown more often than they occur.

Each compound was assayed on HepG2 (assay: cytotoxicity call (relative viability < 0.9)). Settings: 10 µM.
`C[C@@H]1CN([C@@H](C)CO)C(=O)Cc2cc(NC(=O)Nc3ccc(F)cc3)ccc2O[C@H]1CN(C)CC1CCCCC1` was tested, and the cytotoxicity call was “inactive”. For `COc1ccc(S(=O)(=O)N(C)C[C@@H]2Oc3ccc(NS(=O)(=O)c4ccc(F)cc4)cc3C(=O)N([C@H](C)CO)C[C@@H]2C)cc1`, the cytotoxicity call was “inactive”. For `C[C@@H]1CCCCO[C@H](CN(C)S(=O)(=O)c2ccc(Cl)cc2)[C@H](C)CN([C@@H](C)CO)C(=O)c2cc(NC(=O)Nc3ccc(F)cc3)ccc2O1`, the cytotoxicity call was “inactive”. `O=C(CN1C(=O)c2ccccc2C1=O)N1CCNCC1` was tested, and the cytotoxicity call was “inactive”. `C=CCC[C@@H](Cc1ccc(F)cc1)C(=O)OC[C@@H](Cc1c[nH]c2ccccc12)NC(=O)[C@@H](CC=C)CC(=O)N[C@H](CO)Cc1ccccc1` was tested, and the cytotoxicity call was “inactive”. In the case of `C[C@@H]1CCCCO[C@@H](CN(C)C(=O)Nc2ccc(C(F)(F)F)cc2)[C@@H](C)CN([C@H](C)CO)C(=O)c2cc(NS(=O)(=O)c3cn(C)cn3)ccc2O1`, the cytotoxicity call is reported as “inactive”. `C[C@@H]1CN([C@@H](C)CO)C(=O)c2c(c3ccccc3n2C)-c2ccccc2CO[C@H]1CN(C)C(=O)c1cc(Cl)cc(Cl)c1` was tested, and the cytotoxicity call was “inactive”. `CCO/C(O)=C1/C(=O)CN(C)C1=O` was tested, and the cytotoxicity call was “inactive”. In the case of `COc1ccccc1C(=O)Nc1ccc2c(c1)C(=O)N(C)[C@H]1CC[C@@H](CC(=O)NCc3ccc(Cl)c(Cl)c3)O[C@@H]1CO2`, the cytotoxicity call is reported as “active”. With `O=C(C[C@H]1C=C[C@@H](NC(=O)C2CC2)[C@@H](CO)O1)NCCCN1CCOCC1` the cytotoxicity call was “inactive”. With `C[C@H]1CCCCO[C@H](CN(C)C(=O)Nc2cccc3ccccc23)[C@@H](C)CN([C@@H](C)CO)C(=O)c2cc(NS(=O)(=O)c3cccs3)ccc2O1` the cytotoxicity call was “active”. `NC(=O)N/N=C/c1ccc([N+](=O)[O-])o1` was tested, and the cytotoxicity call was “inactive”. In the case of `C[C@H](CO)N1C[C@H](C)[C@H](CN(C)C(=O)C2CCOCC2)Oc2cc(C#Cc3ccncc3)ccc2S1(=O)=O`, the cytotoxicity call is reported as “inactive”. `COc1ccc(CN(C)C[C@@H]2OCCCC[C@@H](C)Oc3ccc(NC(=O)Nc4c(C)noc4C)cc3C(=O)N([C@@H](C)CO)C[C@@H]2C)cc1` was tested, and the cytotoxicity call was “inactive”. For `Cc1ccc(S(=O)(=O)N[C@@H]2CC[C@@H](CC(=O)NCc3ccc(Cl)c(Cl)c3)O[C@@H]2CO)cc1`, the cytotoxicity call was “inactive”. In the case of `COc1ccc(NC(=O)Nc2cccc3c2O[C@H](CN(C)Cc2ccc(Oc4ccccc4)cc2)[C@H](C)CN([C@H](C)CO)C3=O)cc1`, the cytotoxicity call is reported as “inactive”. For `C[C@H](CO)N1C[C@H](C)[C@H](CN(C)Cc2ccc(Oc3ccccc3)cc2)Oc2ccc(NC(=O)NC3CCCCC3)cc2CC1=O`, the cytotoxicity call was “inactive”. For `C[C@@H]1CN([C@H](C)CO)C(=O)Cc2cc(NS(=O)(=O)c3ccc(F)cc3)ccc2O[C@H]1CN(C)C(=O)Nc1cccc2ccccc12`, the cytotoxicity call was “inactive”. With `COc1ccc(C#Cc2ccc3c(c2)O[C@H](CN(C)S(=O)(=O)c2ccccc2F)[C@@H](C)CN([C@@H](C)CO)S3(=O)=O)cc1` the cytotoxicity call was “inactive”. With `COc1ccc(S(=O)(=O)Nc2ccc3c(c2)C(=O)N([C@@H](C)CO)C[C@@H](C)[C@@H](CN(C)S(=O)(=O)c2ccc(Cl)cc2)OCCCC[C@H](C)O3)cc1` the cytotoxicity call was “inactive”. For `COc1cccc2c1C(=O)c1c(O)c3c(c(O)c1C2=O)C[C@@](O)(C(=O)CO)C[C@@H]3O[C@H]1C[C@H](N)[C@H](O)[C@H](C)O1`, the cytotoxicity call was “active”. In the case of `CCN(CC)CCNc1nc(=O)[nH]nc1C`, the cytotoxicity call is reported as “inactive”. For `Cc1noc(C)c1NC(=O)N(C)C[C@H]1OCCCC[C@@H](C)Oc2ccc(NC(=O)Nc3ccc(C(F)(F)F)cc3)cc2C(=O)N([C@@H](C)CO)C[C@H]1C`, the cytotoxicity call was “inactive”. For `C[C@@H]1CN([C@@H](C)CO)C(=O)c2cccc(NC(=O)c3nc4ccccc4s3)c2O[C@H]1CN(C)Cc1ccc(-c2ccccc2)cc1`, the cytotoxicity call was “inactive”. For `CCS(=O)(=O)NCC[C@H]1CC[C@@H](NS(=O)(=O)c2ccccc2C)[C@H](CO)O1`, the cytotoxicity call was “inactive”. `COc1cccc2c1C(=O)c1c(O)c3c(c(O)c1C2=O)C[C@@](O)(C(=O)CO)C[C@@H]3O[C@H]1C[C@H](N)[C@@H](O)[C@H](C)O1` was tested, and the cytotoxicity call was “active”. With `COc1ccccc1-c1ccc2c(c1)O[C@@H](CN(C)C(=O)c1ccncc1)[C@H](C)CN([C@@H](C)CO)S2(=O)=O` the cytotoxicity call was “inactive”. For `C[C@H]1CN([C@@H](C)CO)C(=O)c2cc(NS(C)(=O)=O)ccc2O[C@H]1CN(C)S(=O)(=O)c1ccc(Cl)cc1`, the cytotoxicity call was “inactive”. With `C[C@H](CO)N1C[C@H](C)[C@@H](CN(C)S(=O)(=O)c2ccc(Cl)cc2)OCCCC[C@H](C)Oc2ccc(NS(=O)(=O)c3cccs3)cc2C1=O` the cytotoxicity call was “inactive”. For `COc1ccc(S(=O)(=O)Nc2ccc3c(c2)C(=O)N([C@H](C)CO)C[C@H](C)[C@H](CN(C)C(=O)Nc2ccc(F)cc2)OCCCC[C@@H](C)O3)cc1`, the cytotoxicity call was “inactive”. With `Cc1ccc(S(=O)(=O)N(C)C[C@H]2OCCCC[C@H](C)Oc3ccc(NC(=O)Nc4cccc5ccccc45)cc3C(=O)N([C@@H](C)CO)C[C@@H]2C)cc1` the cytotoxicity call was “inactive”. `NC1CCC(N[C@@H]2C[C@H]2c2ccccc2)CC1` (some centres undefined) was tested, and the cytotoxicity call was “inactive”. In the case of `C[C@@H]1CN([C@@H](C)CO)C(=O)c2cc(NC(=O)C3CC3)ccc2O[C@@H]1CN(C)Cc1ccc(-c2ccccc2)cc1`, the cytotoxicity call is reported as “inactive”. For `Cc1ccc(S(=O)(=O)Nc2ccc3c(c2)C(=O)N([C@H](C)CO)C[C@@H](C)[C@H](CN(C)S(=O)(=O)c2ccc(F)cc2)OCCCC[C@@H](C)O3)cc1`, the cytotoxicity call was “inactive”. `CCCc1ccc2c(c1)CNCCC2` was tested, and the cytotoxicity call was “inactive”. In the case of `CCOC(=O)Cn1cnc2ccccc2c1=O`, the cytotoxicity call is reported as “inactive”. With `O=C(C[C@H]1C[C@@H]2c3cc(NS(=O)(=O)c4ccc(F)cc4)ccc3O[C@@H]2[C@H](CO)O1)NCc1ccc(Oc2ccccc2)cc1` the cytotoxicity call was “inactive”. With `C[C@@H]1CN([C@H](C)CO)C(=O)Cc2cc(NS(=O)(=O)c3ccc(F)cc3)ccc2O[C@H]1CN(C)Cc1ccc(Cl)c(Cl)c1` the cytotoxicity call was “active”. `CO[C@@H](CN(C)S(=O)(=O)c1cccc(Cl)c1)[C@@H](C)CN([C@@H](C)CO)S(=O)(=O)c1cccc(Cl)c1` was tested, and the cytotoxicity call was “inactive”. With `C#CC1(OC(C)=O)CCC2C3CCC4=CC(=O)CCC4C3CCC21C` (centres undefined) the cytotoxicity call was “inactive”. `CCCc1nn(C)c2c(=O)[nH]c(-c3cc(S(=O)(=O)N4CCN(C)CC4)ccc3OCC)nc12.O=C(O)CC(O)(CC(=O)O)C(=O)O` was tested, and the cytotoxicity call was “active”. `Nc1oncc1-c1ccc(Cl)cc1` was tested, and the cytotoxicity call was “inactive”. In the case of `COc1ccc(S(=O)(=O)Nc2ccc3c(c2)C(=O)N([C@H](C)CO)C[C@@H](C)[C@H](CN(C)S(=O)(=O)c2ccc(Cl)cc2)OCCCC[C@@H](C)O3)cc1`, the cytotoxicity call is reported as “inactive”. `COC(=O)c1c2oc(c1C(=O)OC)C(=O)N(C)Cc1cn(nn1)C[C@@H](Cc1ccccc1)NC(=O)N[C@H](COC(=O)NCCCCCC(=O)NO)CC2` was tested, and the cytotoxicity call was “inactive”.
